The values that follow come from PubChem BioAssay AID1851 (National Center for Advancing Translational Sciences (NCATS), 2009).

The structures appear in SMILES notation. Screen size: about 16,000 compounds; about 5,700 (36%) were called active. Inconclusive results (about 24%) are left out. Calls come from the whole dose curve; as a rule, active = well fitted curve in the direction sought with a large enough effect; inconclusive = small, poorly fitted or top-dose-only effect, or effect the other way; inactive = no such curve, though single readings can be large or run the other way. The list shows a part of the results.
% is set by controls: 0 for no effect and ±100 for the full control effect.

The experiment deals with Cytochrome P450 1A2 (Homo sapiens) (UniProt P05177). Put plainly: Cytochrome panel assay with activity outcomes. The conditions noted are these: recombinant CYP, pro-luciferin dealkylation, luminescence, p450-cyp1a2; series mostly up to 57.1 µM; activity, negative = inhibition: at the top concentration.
Chain of Cytochrome P450 1A2 (Homo sapiens) (P05177 whole entry, looked up): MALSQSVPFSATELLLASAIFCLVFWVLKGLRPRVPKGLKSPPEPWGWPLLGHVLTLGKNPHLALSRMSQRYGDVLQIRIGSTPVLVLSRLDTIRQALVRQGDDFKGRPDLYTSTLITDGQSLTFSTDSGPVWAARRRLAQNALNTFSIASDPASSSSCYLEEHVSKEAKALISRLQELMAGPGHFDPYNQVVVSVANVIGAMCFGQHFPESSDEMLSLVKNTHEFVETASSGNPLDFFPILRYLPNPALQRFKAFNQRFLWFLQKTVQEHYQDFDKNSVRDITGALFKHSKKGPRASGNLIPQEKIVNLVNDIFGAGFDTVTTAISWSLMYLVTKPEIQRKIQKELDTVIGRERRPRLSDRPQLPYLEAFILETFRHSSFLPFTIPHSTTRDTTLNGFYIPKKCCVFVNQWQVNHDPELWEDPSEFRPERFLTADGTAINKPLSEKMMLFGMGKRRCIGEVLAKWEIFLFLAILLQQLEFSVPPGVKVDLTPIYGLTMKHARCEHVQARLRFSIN
With `CCCCOc1ccc(CN2CCC(O)CC2)cc1`, the “activity, negative = inhibition” value is 10.8% (inactive). `COc1ccc2c(c1)CCc1sc(NC(=O)c3ccc(C)cc3)nc1-2`: the AC50 was 4.47 µM (active). Regarding `COCC(=O)N1CCC2(CCCN(C(=O)Nc3ccccc3)C2)CC1`, the “activity, negative = inhibition” value was -9.85% (inactive).

As for `c1ccc(-c2ccc(N3CC4(CCNCC4)C3)cc2)cc1`, the AC50 was 15.8 µM (active).

With `CCC(C)c1ccc(Nc2ncccc2C#N)cc1` (stereo not drawn), the AC50 is 5.01 µM (active). For the compound `CC1=NN(c2ccccc2)C(=O)C1C(=O)c1ccc(Cl)cc1` (stereo not drawn), the “activity, negative = inhibition” value is 1.73% (inactive). Same read-out and setting: to `COCC(=O)N1CCC[C@@]2(CCN(C(=O)Nc3ccc(OC)cc3)C2)C1` belongs -18.5% (inactive); to `Cc1noc(COc2ccc(OCc3nc(C)no3)cc2)n1`, 0.769% (inactive). Still for that read-out and setting: to `CCC(=O)N1CCN(c2ccc(NC(=O)c3cccs3)cc2)CC1` belongs -9.21% (inactive).

As to `CCCc1c(-c2ccc(O)cc2)nn(-c2ccc(O)cc2)c1-c1ccc(O)cc1`, the AC50 is 20 µM (active). For `N[C@@H](Cc1c[nH]c2ccccc12)C(=O)O`, the “activity, negative = inhibition” value is -1.28% (inactive). In the case of `COc1cc(C(=O)Nc2ccc(-c3nnc(-c4ccco4)o3)cc2)cc(OC)c1OC`, the “activity, negative = inhibition” value is 14.3% (inactive). Same read-out and setting: to `Cc1ccc(C)c(S(=O)(=O)NC(CC(C)C)C(=O)O)c1` (stereo not drawn) belongs -1.89% (inactive).

`Nc1nc2c(c(=O)[nH]1)CN(c1ccc(S(N)(=O)=O)cc1)CN2`: the activity, negative = inhibition was 8.8% [at 2.29 µM] (inactive). The same measure, in the same setting: to `O=C(CCc1ccccc1)NNC(=O)c1ccco1` belongs 7.32% (inactive); to `CC(=O)NCCc1ccc(O)c(O)c1`, -2.4% (inactive). For `O=C(CSc1nc2ccccc2s1)NNC(=S)Nc1ccc(Br)cc1`, the AC50 was 5.01 µM (active). Consider `CC(=O)Nc1ccc(NC(=O)C/C(C)=N/NC(=O)C(=O)N2CCCC2)cc1`, for which the “activity, negative = inhibition” value was 1.33% (inactive). For `CN(C)C(=O)c1ccc(-c2cncnc2-n2ccnc2)cc1`, the concentration at half-maximal activity (AC50) was 20 µM (active).

`CCCCCCCCCCCC(=O)O[C@H](CC(=O)O)C[N+](C)(C)C`: the “activity, negative = inhibition” value was 3.19% (inactive). Still for that read-out and setting: the value for `N=C(N)SCCc1ccncc1` was -17.8% [at 2.29 µM] (inactive); that for `CN1CCN(c2ncc3nc(-c4ccccc4)c(=O)n(Cc4ccc(F)cc4)c3n2)CC1` was -20% (inactive). On to `Clc1cccc(N/N=C/c2ccc(N3CCOCC3)cc2)c1`, for which the AC50 was 2.51 µM (active). As for `Cc1cc(C)n(-c2nnc(C)n2/N=C/c2ccccc2OCc2ccccc2Cl)n1`, the AC50 was 2 µM (active). With `Cc1[nH]c2c(C)ccc(C)c2c1CC(=O)O`, the AC50 is 3.16 µM (active). With `O=C1CCC(c2ccc(-n3ccnc3)cc2)=NN1`, the AC50 is 0.158 µM (active). Consider `CN(CC(=O)O)Cc1oc(CO)cc(=O)c1O`, for which the activity, negative = inhibition was -18.3% [at 11.4 µM] (inactive). As for `CCOC(=O)CCN1C(=O)[C@H]2[C@H]3[C@H](O)[C@H](O)C/C(=N/OCc4ccccc4)[C@H]3CC[C@@H]2C1=O`, the “activity, negative = inhibition” value was -13.8% [at 11.4 µM] (inactive). For the compound `O=C(NNc1cccc(Cl)n1)Nc1ccccc1Cl`, the AC50 was 2.51 µM (active). Same read-out and setting: the value for `CC(C)CN(C)c1nc(N)c(C(=O)N=C(N)N)nc1Cl` was 0.794 µM (active). Consider `CN(C)S(=O)(=O)Oc1ccc(Cl)cc1C(=O)Nc1cccc(C(F)(F)F)c1`, for which the AC50 is 7.08 µM (active).

In the case of `c1cncc(CNc2ncncc2-c2cccnc2)c1`, the AC50 was 5.01 µM (active). For the compound `CN1C2C=C(N(CCc3c[nH]c4ccccc34)C(=O)c3ccc(Cl)cc3)CC1CC2` (stereo not drawn), the “activity, negative = inhibition” value was 14.6% (inactive). With `CCOC(=O)c1c(C)c(C)n2c1NC(=O)C2`, the AC50 is 2 µM (active). Regarding `Cc1ccc(C(c2ccc(C)o2)c2cccc([N+](=O)[O-])c2O)o1`, the AC50 is 11.2 µM (active). Regarding `C[N+](C)(C)c1ncnc2c1ncn2[C@@H]1CCCCO1`, the activity, negative = inhibition was 2.33% [at 2.29 µM] (inactive). On the same count and under the same terms, the value for `CCCC(=O)N1CCN(c2ccc(NC(=O)c3ccc(OCC)c([N+](=O)[O-])c3)cc2)CC1` was -8.1% (inactive). Take `Fc1cccc(C2NC(=S)NC3=C2N2CCC3CC2)c1` (stereo not drawn): the “activity, negative = inhibition” value is -4.29% (inactive). For the compound `O=C(NC1CCCC1)c1cccnc1N1CCCCCC1`, the AC50 was 15.8 µM (active). Take `O=C(O)CC[C@@H](NC(=O)c1ccccc1C(=O)O)C(=O)O`: the “activity, negative = inhibition” value was -2.07% (inactive).

Take `Nc1nc(N)c2[nH]cnc2n1` (tested in a mixture with another compound): the activity, negative = inhibition was -5.45% [at 2.29 µM] (inactive).

Regarding `COc1ccc(C(C(=O)NC2CCCC2)N(C(=O)c2snc(-c3ccc(F)cc3)c2N)c2ccccc2)cc1` (stereo not drawn), the “activity, negative = inhibition” value is 2.42% (inactive).

With `CCOC(=O)C(C)Sc1ncc(OC)c(Sc2ccc(Cl)cc2)n1` (stereo not drawn), the AC50 is 12.6 µM (active). On to `Cc1ccc(NCCC(=O)c2ccc(Cl)cc2)cc1`, for which the AC50 is 0.251 µM (active). Still for that read-out and setting: to `Cc1cc(C)n(C(=O)c2cc3c(s2)CCCC3)n1` belongs 0.282 µM (active).

Regarding `CCOc1nc(NCCN2CCOCC2)nc(Nc2ccc(C)cc2)n1`, the “activity, negative = inhibition” value is -28% (inactive). In the case of `C[C@@H]1O[C@H](O[C@@H]2[C@@H](Oc3cc(O)c4c(c3)O[C@H](c3ccc(O)cc3)CC4=O)O[C@@H](CO)[C@@H](O)[C@H]2O)[C@@H](O)[C@H](O)[C@@H]1O`, the “activity, negative = inhibition” value is -11.8% [at 25.6 µM] (inactive). Turning to `COC(=O)Cn1cc(/C=N/NC(=O)c2ccc(C#N)cc2F)c2ccccc21`, the AC50 is 3.55 µM (active). As to `O=C(CCN1CCN(CC(=O)Nc2ccccc2Cl)CC1)Nc1ccccc1F`, the “activity, negative = inhibition” value was -0.462% (inactive).

In the case of `O=C(O)/C=C\C(=O)N1Cc2cc3ccccc3nc2C1`, the “activity, negative = inhibition” value was -16.3% [at 11.4 µM] (inactive).

`O=C(CSc1nc(-c2ccccc2)nc2ccccc12)Nc1nccs1`: the AC50 was 0.158 µM (active). On to `CO[C@@H]1COC(=O)[C@H](COCc2ccccc2)NC(=O)C/C=C\[C@@H](C)[C@H](OC)COC(=O)[C@H](COCc2ccccc2)NC(=O)C/C=C\[C@H]1C`, for which the activity, negative = inhibition was -19.7% [at 11.4 µM] (inactive). Consider `CCOC(=O)C1=NO[C@@]2(C=C(Br)C3(OCCCO3)[C@H]3O[C@H]32)C1`, for which the activity, negative = inhibition was 1.82% [at 11.4 µM] (inactive). Turning to `O=C(COc1ccc(Cl)cc1)NCCC1=CCCCC1`, the AC50 was 11.2 µM (active). On the same count and under the same terms, the value for `CCOc1[nH]n(-c2ccc(Cl)cc2)c(=O)c1C=Nc1ccc(Cl)cc1` was 2.82 µM (active).

As for `O=C(Nc1cccc2cccnc12)[C@@H]1[C@@H](C(=O)O)[C@H]2CC[C@@H]1O2`, the activity, negative = inhibition was -11% [at 11.4 µM] (inactive). On to `Nc1c(-c2ccccc2)cnn1-c1cccc([N+](=O)[O-])c1`, for which the AC50 was 3.55 µM (active). Take `CCNc1ncc2nc(C)c(=O)n(CCC#N)c2n1`: the AC50 was 12.6 µM (active).

In the case of `Cc1cccc(N(CC(=O)NCCSCc2ccco2)S(=O)(=O)c2ccccc2)c1`, the “activity, negative = inhibition” value was -3.73% (inactive). In the case of `N=c1ccn2c(n1)O[C@H]1[C@@H](OP(=O)(O)O)[C@H](CO)O[C@H]12`, the “activity, negative = inhibition” value was -3.14% [at 2.29 µM] (inactive).

On to `CCc1ccccc1NC(=O)c1ccc(-n2c(C)ccc2C)cc1`, for which the AC50 is 14.1 µM (active). The same measure, in the same setting: the value for `CCOC(=O)c1cccc(C(=O)OCC)n1` was 12.6 µM (active). For the compound `CNCCNS(=O)(=O)c1cccc2cnccc12`, the “activity, negative = inhibition” value is -3.93% (inactive).

As a reminder, the AC50 is the concentration at which the activity in the assay is half-maximal.
